In the library only some 2% were active in any assay of this set; here they are far more common.
GC-B act – GC-B (human) receptor activation | AID 1920062 | 0.11% of 370,000 active | HEK293-GC-B cells, CNP EC30, cGMP TR-FRET; 0% at EC30 CNP, 100% saturating CNP | activation, % at 10 µM;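 active = activation at 10 µM reaching about 35% in either raw or pattern-adjusted values, limit read from the data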
APOBEC3A inh – inhibitors of human APOBEC3A DNA deaminase. recombinant A3A, FAM/TAMRA ssDNA deamination fluorescence. AID 493011. inhibition, % at 20 µM. 0.41% of 330,000 active;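 active = at least 40% inhibition at 20 µM here, with at most 30% in a related deaminase screen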;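 also: plate controls were A3A with DMSO for no effect and wells lacking A3A enzyme for full effect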
Neddylation inh – inhibitors of human cullin neddylation; P61081+Q13564; TR-FRET cullin neddylation, biochemical; inhibition, % at 25 µM; 0.58% of 360,000 active; AID 651699; in the data active = inhibition above about 36%
PfG6PD inh – PfG6PD (Plasmodium falciparum) enzyme inhibition | PfGluPho enzyme, NADPH resazurin-diaphorase fluorescence | inhibition, % at 20 µM | 0.78% of 350,000 active;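 active = inhibition reaching at least a set limit at 20 µM in the primary screen, cut at about 59% in these data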;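 also: 0% = DMSO wells with substrate and 100% = DMSO wells lacking glucose-6-phosphate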
NPR1 activator – GC-A (human) enzyme activation; 0.14% of 370,000 active; activation, % at 10 µM; HEK293 GC-A cells, cGMP TR-FRET, EC30 ANP; 0% at EC30 ANP, 100% saturating ANP; AID 1671463; P16066; in the data active = activation above about 40%
A3G deaminase – APOBEC3G (human) deaminase inhibition. inhibition, % at 20 µM. recombinant A3G, ssDNA deamination FAM/TAMRA fluorescence. 0.28% of 330,000 active. Q9HC16;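 active = inhibition of at least 40% at 20 µM, with no more than 30% in the related APOBEC3A deaminase screen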;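 also: plate controls were DMSO wells with A3G for no effect and wells lacking A3G enzyme for full effect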
Neddyl inh conf – cullin neddylation inhibition, confirmation; 13% of 1,800 active; TR-FRET cullin neddylation biochemical assay; shares compounds with Neddylation inh; calls only at 25 µM; AID 652217; in the data active = inhibition above about 40%;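 also: neddylation substrate is the cullin 1 ring ligase complex with SKP2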
An asterisk follows results filed as active; i = inactive; x = no result given; + = active, no number.

SMILES | GC-B act | APOBEC3A inh | Neddylation inh | PfG6PD inh | NPR1 activator | A3G deaminase | Neddyl inh conf
COc1cccc(CNC(=O)[C@H]2CCCN2C(=O)[C@H]2CCCN2C(=O)c2ccccc2C(F)(F)F)c1 | -3 | x | x | x | 3 | x | x
COc1ccc(OC)c(CN2C(=O)COc3ccccc3C2c2nnnn2C2CCCC2)c1 (stereo unspecified) | -13 | x | x | x | -15 | x | x
CCCCOCCCNC(=O)C[C@H]1C[C@@]2(C(=O)OCC)CCCC3=C2N(CCC3)C1=O | 2 | x | x | x | 0 | x | x
CC1(C)C2CCC1(CS(=O)(=O)NC1CCCC1)C(=O)C2 (stereo unspecified) | -2 | 0 | 43* | -4 | 3 | -1 | i
Cc1ccc(C(=O)N/C(=C\c2ccc(-c3ccc(Br)cc3)o2)C(=O)NCCCN(C)C)cc1 | -6 | -3 | 50* | 34 | 1 | -4 | x
COc1cc(OC)cc(-c2oc3cccnc3c2C#CCCO)c1 | -27 | -1 | 37* | 6 | -20 | -4 | +
COC(=O)[C@H](CC(C)C)N1Cc2nnn(Cc3ccc(C)cc3)c2-c2cc(F)ccc2S1(=O)=O | 3 | x | x | x | -2 | x | x
CN(C)C(=O)c1c(-c2ccccc2)oc2ccc(O)cc12 | 6 | 2 | 45* | 11 | 2 | -5 | i
O=C(Nc1nc2c(s1)CCCC2)c1ccc(N2C(=O)CCC2=O)cc1 | 4 | -1 | 4 | 6 | 4 | -3 | x
CN(C)c1cccc(C(=O)OCC(=O)N2CCc3ccccc3C2)c1 | -6 | -6 | 42* | 2 | 0 | -4 | i
